Results published in PubChem BioAssay (Tox21).
Results filed as inconclusive are left out. A number with no mark means an inactive call. The source made the active and inactive calls. The call rests on the fitted dose curve.

assay: cAMP Responsive Elements (CRE) small molecule agonists, cell-based qHTS assay (AID 1963590); details: CRE-bla HEK293T, beta-lactamase FRET ratio, 3 h; series mostly up to 92.4 µM; activation: at the top concentration
Excerpt: U.S. Tox21 Program National Center for Advancing Translational Sciences [NCATS] Division of Preclinical Innovation [DPI] U.S. Environmental Protection Agency [EPA] National Institutes of Environmental Health Sciences [NIEHS] National Toxicology Program [NTP] U.S. Food and Drug Administration [FDA] Tox21 Assay Overview: CREB (cyclic-AMP Responsive Element Binding Protein) is a cellular transcription factor. It binds to certain DNA sequences called cAMP Responsive Elements (CRE) and regulates the transcription of the genes. […] This cell line can be used to find agonists/antagonists of the cyclic AMP signaling pathway. The activation of the report gene under culture conditions can be detected by fluorescence intensity. This cell line has been used to screen the Tox21 10K compound library to identify agonists that induce oxidative stress.
Tox21 Assay Protocol Summary: CRE-bla Hek 293T cells were suspended in assay medium (DMEM containing 10% dialyzed FBS, 0.1 mM NEAA, 1 mM sodium pyruvate and 25 mM HEPES) and dispensed at 2,000 cells/5 uL /well into 1536-well black wall/clear bottom plates using a Multidrop Combi (ThermoFisher Scientific, Waltham, MA) dispenser. After the assay plates were incubated at 37 C/5% CO2 for 18 hrs, 23 nL of compounds dissolved in DMSO, positive controls or DMSO only was transferred to the assay plate by a pintool workstation (Kalypsys, San Diego, CA). After the plates were incubated at 37 C/5% CO2 for 3 hrs, 1 uL of LiveBLAzer B/G FRET substrate (Invitrogen, Carlsbad, CA) was added to each well using Bioraptr Flying Reagent Dispenser (FRD, Aurora Discovery, San Diego, CA). The plates were incubated at room temperature for 2 h.
On the % scale 0 is the no-effect control and ±100 the full control effect.

SMILES	activation	Potency
O=C(O)c1ccc(O)c(O)c1	1.4%	–
Nc1ccn(C2CO[C@H](CO)O2)c(=O)n1 (stereo not given in full)	5.45% [at 42.5 µM]	–
C/C=C/C=C/CO	1.4%	–
CCC1(c2cnc[nH]2)Cc2ccccc2C1	1.71% [at 42.5 µM]	–
CC(CSC(=O)c1ccccc1)C(=O)N1C[C@@H](Sc2ccccc2)C[C@H]1C(=O)O (stereo not given in full)	-1.82% [at 19 µM]	–
CC(C)(c1ccccc1)c1ccccc1	0.531%	–
CCn1ccc(NS(=O)(=O)c2ccc(N)cc2)nc1=O	-0.495% [at 42.5 µM]	–
O=C1c2ccccc2C(=O)c2c1ccc(O)c2O	0.169% [at 42.5 µM]	–
FB(F)F	-0.224%	–
COc1cc([C@@H]2c3cc4c(cc3[C@@H](O[C@@H]3O[C@@H]5CO[C@@H](C)O[C@H]5[C@H](O)[C@H]3O)[C@H]3COC(=O)[C@H]23)OCO4)cc(OC)c1O	5.25%	–
CCC(C)OC(C)CC (stereo not given)	0.544%	–
CCCCN	0.408% [at 42.5 µM]	–
Cc1ccccc1N=C(N)N=C(N)N	-1.01%	–
CC(C)C(C)C	0.0204%	–
CC(=O)Nc1ccc(S(=O)(=O)Nc2ccc([N+](=O)[O-])cc2)cc1	0.608% [at 42.5 µM]	–
SCCc1cnccn1	3.8%	–
O=C(O)/C=C(\CC(=O)O)C(=O)O	-0.43% [at 42.5 µM]	–
Oc1cccc(-c2c3nc(c(-c4cccc(O)c4)c4ccc([nH]4)c(-c4cccc(O)c4)c4nc(c(-c5cccc(O)c5)c5ccc2[nH]5)CC4)C=C3)c1	-1.42% [at 42.5 µM]	–
C=C(C)C(=O)OCC	0.64%	–
O=C1c2ccccc2-c2ccccc21	-0.032%	–

SMILES	activation	Potency
C=C(C)[C@@H]1CC=C(C)CC1	0.634%	–
CN(C)CCOC(=O)C(c1ccccc1)C1(O)CCCC1 (stereo not given)	0.563% [at 42.5 µM]	–
CC(C)c1ccccc1N	0.146%	–
C1C2OC2C2C1C1CC2C2OC12 (stereo not given)	0.174%	–
CN(C)CCN(C)CCO	0.112%	–
O=C(c1ccccc1)C1CCC1	-0.55%	–
CC1CN(c2ccccc2)NC1=O (stereo not given)	-3.69%	–
Cc1ccccc1Br	0.228%	–
N#CCCCC(C#N)CCC#N (stereo not given)	-1.44%	–
CN1CCC(N(Cc2cccs2)c2ccccc2)CC1	3.23% [at 42.5 µM]	–
CC(C)OC(=O)CCC(=O)OC(C)C	0.0659%	–
CCCCN1C(=O)c2ccccc2C1=O	-0.16%	–
CCCCCCCC#N	0.796%	–
CN1CCN(c2cc3c(nn2)Oc2ccccc2N3C)CC1	1.47% [at 19 µM]	–
CCCCCC/C=C\CCCCCCCC(=O)O	0.789%	–
O=C(CCCN1CCC(O)(c2ccc(Cl)cc2)CC1)c1ccc(F)cc1	–	inactive
CCN1C=CN(C)C1C (stereo not given)	-0.479%	–
CCCCCCCC/C=C\CCCCCCCC(=O)OCC	-0.811%	–
CC1(C)C(=O)NC(=O)N1CO	0.0906%	–
CCCCCCCCCCCCCOC(=O)CCSCCC(=O)OCCCCCCCCCCCCC	-0.927% [at 19 µM]	–
